Measurements taken from PubChem BioAssay (Tox21).
Records with an inconclusive call do not appear. A call without a number means that no potency is given here. A number with no mark means an inactive call. Activity calls are given as the source filed them. The call rests on the fitted dose curve.

Assay: qHTS assay to identify small molecule agonists of the progesterone receptor (PR) signaling pathway - cell viability counter screen (AID 1346799); further: nearly all actives have a fitted effect of over 45% in size
Conditions: PR-UAS-bla HEK293T viability, CellTiter-Glo luminescence, 16 h; series mostly up to 92.4 µM
From the text: National Center for Advancing Translational Sciences [NCATS]
NIH Chemical Genomics Center [NCGC]
U.S. Environmental Protection Agency [EPA]
National Institutes of Environmental Health Sciences [NIEHS]
National Toxicology Program [NTP]
U.S. Food and Drug Administration [FDA]
Progesterone receptor (PR), a nuclear hormone receptor, plays an important role in development, metabolic homeostasis and reproduction. It is activated by the steroid hormone progesterone. Endocrine disrupting chemicals (EDCs) and their interactions with steroid hormone receptors like PR causes disruption of normal endocrine function. To identify the compounds that stimulate PR signaling, a PR-UAS-bla GripTite cell line i.e. PR-UAS-bla HEK293T (Invitrogen, Carlsbad, CA, USA) containing a beta-lactamase reporter gene under the control of an UAS response element was used to screen Tox21 10K compound library. The cytotoxicity of the Tox21 compound library against the PR-bla cell line was tested in parallel by measuring the cell viability using CellTiter-Glo assay in the same wells.
Tox21 Assay Protocol Summary:
PR-UAS-bla HEK293T cells were dispensed at 3,000 cells/5 uL of assay medium containing 2% charcoal stripped FBS per well into black wall/clear-bottom 1536-well plates using a Multidrop Combi (ThermoFisher Scientific, Waltham, MA) dispenser. After the assay plates were incubated at a 37C and 5% CO2 for 6 hr, 23 nL of compounds dissolved in DMSO, positive controls or DMSO only was transferred to the assay plate by a Pintool station (Kalypsys, San Diego, CA). The plates were incubated at 37C and 5% CO2 for 16 hr. Then 1 uL of LiveBLAzer B/G FRET substrate was added using a Flying Reagent Dispenser (FRD, Aurora Discovery, San Diego, CA), the plates were incubated at room temperature for 2 hours, and fluorescence intensity was measured by an Envision plate reader (PerkinElmer, Shelton, CT). For cell viability readout that measures cytotoxicity, 4 uL/well of CellTiter-Glo reagent was added into the assay plates using a FRD. After 30 min incubation at room temperature, the luminescence intensity in the plates was measured using a ViewLux (PerkinElmer) plate reader.

Row | SMILES | Potency | activity change, negative = cytotoxicity
1 | CC1(CO)CN(c2ccccc2)NC1=O (stereo not given) | inactive | 
2 | Cc1cccc(C)c1NC(=O)c1ccccc1C(=O)O | inactive | 
3 | N[C@@H](CCC(=O)N[C@@H](CS)C(=O)NCC(=O)O)C(=O)O |  | 3.29% [at 19 µM]
4 | CCOC(=O)[C@H](CCc1ccccc1)N[C@@H](C)C(=O)N1C(=O)N(C)C[C@H]1C(=O)O | inactive | 
5 | NNc1nnc(NN)c2ccccc12 | inactive | 
6 | CCCCCCCCCCl | inactive | 
7 | FC(F)(F)c1ccccc1-n1ccnc1 | inactive | 
8 | COc1ccc2c(c1OC)C(=O)O[C@@H]2[C@H]1c2c(cc3c(c2OC)OCO3)CCN1C | inactive | 
9 | BrCCCCCBr | inactive | 
10 | CN1C(C)(C)CCCC1(C)C | inactive | 
11 | C[Si](C)=O |  | 7.66% [at 8.39 µM]
12 | O=C(O)c1ccc(Cl)cc1Cl | inactive | 
13 | CCCCNC1CC(C)(C)NC(C)(C)C1 | inactive | 
14 | Cc1ccccc1N=O | inactive | 
15 | N[C@@H](COP(=O)(O)O)C(=O)O |  | 13.8% [at 19 µM]
16 | O=C1c2ccccc2C(=O)C1c1ccccc1 | inactive | 
17 | COC(=O)c1ccccc1C(=O)c1ccc(OCCN2CCCCC2)cc1 | inactive | 
18 | Cc1cc2cc3c(C)cc(=O)oc3c(C)c2o1 | inactive | 
19 | CCCCCCCCC(=O)Cl | inactive | 
20 | O=C(CS(=O)Cc1ccco1)NC/C=C\COc1cc(CN2CCCCC2)ccn1 (stereo not given) | inactive | 

Row | SMILES | Potency | activity change, negative = cytotoxicity
21 | CC(=C(CCOC(=O)C(C)C)SSC(CCOC(=O)C(C)C)=C(C)N(C=O)Cc1cnc(C)nc1N)N(C=O)Cc1cnc(C)nc1N | inactive | 
22 | C[C@@H]1O[C@@H](O[C@@H]2[C@@H](O)[C@H](OCCc3ccc(O)c(O)c3)O[C@H](CO[C@@H]3O[C@H](CO)[C@@H](O)[C@H](O)[C@H]3O)[C@H]2OC(=O)/C=C/c2ccc(O)c(O)c2)[C@H](O)[C@H](O)[C@H]1O | inactive | 
23 | Nc1ccc(S(=O)(=O)Nc2ccc(Cl)nn2)cc1 | inactive | 
24 | CC(=O)/C=C/C1C(C)=CCC(C)C1(C)C (stereo not given) | inactive | 
25 | OC[C@H](Cc1cccc(O)c1)[C@H](CO)Cc1cccc(O)c1 | inactive | 
26 | CCCCCCCCOS(=O)(=O)O | inactive | 
27 | CC(C)(C)c1nnc(NS(=O)(=O)c2ccc(N)cc2)s1 | inactive | 
28 | Nc1cccc(O)c1 | inactive | 
29 | Nc1ccc2cc(S(=O)(=O)O)cc(O)c2c1 | inactive | 
30 | O=C1CC(c2ccc(Cl)cc2)CC(=O)N1 | inactive | 
31 | C=C(C)C(=O)OCCN(CC)CC | inactive | 
32 | O=C(NCC(O)CO)c1c(I)c(C(=O)NCC(O)CO)c(I)c(N(CCO)C(=O)CO)c1I (stereo not given) | inactive | 
33 | CN1CCN(CC(=O)N2c3ccccc3C(=O)Nc3cccnc32)CC1 |  | -2.12% [at 8.39 µM]
34 | O=C1CCCC(=O)O1 | inactive | 
35 | Oc1ccccc1-c1nnco1 | inactive | 
36 | CN=C(NC#N)Nc1ccc(C2=NNC(=O)CC2C)cc1 (stereo not given) | inactive | 
37 | CC(C)CC(C)CC(C)CC(C)COC(=O)c1ccccc1C(=O)OCC(C)CC(C)CC(C)CC(C)C (stereo not given) | inactive | 
38 | CC(=O)Nc1cccc(C)c1 | inactive | 
39 | Cc1cc(Cl)c(C)cc1Cl | inactive | 
40 | CC(C)C(=O)OCc1cccc(OC(=O)[C@@H]2N3C(=O)[C@@H](NC(=O)Cc4ccccc4)[C@H]3SC2(C)C)c1 | inactive | 
